About 2,000 (36%) of roughly 5,500 compounds were called active. Roughly 18% stayed inconclusive and do not appear here. Some of the results follow. A number with no mark means an inactive call. No stated cut-off is given here; in the data, active means normalized growth mostly below about 0.91 (no sharp cut-off); inconclusive means no clear call, values can overlap the other calls; inactive means mostly above about 0.92.
Assay: chemical genetic growth profiling, strain panel (AID 1159580);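 further: tested at 20 µM; growth read once vehicle control cultures reached saturation at 30 °C; 1 = growth at the plate median or of vehicle wells; lower values mean less growth of the strain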
Details: S. cerevisiae deletion strains, growth OD

Which normalized growth (locus YAL040C, strain CLN3, active compounds read low) does the source give for OCCN1CCN(CC/C=C2/c3ccccc3Sc3ccc(C(F)(F)F)cc32)CC1 here?
Its normalized growth is 1.04.

And the normalized growth (locus YCL061C, strain MRC1 (second series), active compounds read low)?
Its normalized growth is 0.973.

What about the normalized growth (locus YDR363W, strain ESC2, active compounds read low) of the same molecule?
The normalized growth was 0.923.

And the normalized growth (locus YER002W, strain NOP16, active compounds read low)?
Its normalized growth is 1.01.

And the normalized growth (locus YGR078C, strain PAC10, active compounds read low)?
The normalized growth was 0.975.

And the normalized growth (locus YJR075W, strain HOC1, active compounds read low)?
Its normalized growth is 0.942.

And the normalized growth (locus YNL128W, strain TEP1, active compounds read low)?
Its normalized growth is 1.02.

And the normalized growth (locus YNL175C, strain NOP13, active compounds read low)?
Its normalized growth is 1.07.

And the normalized growth (locus YNL197C, strain WHI3, active compounds read low)?
Its normalized growth is 1.02.

What about the normalized growth (locus YNL224C, strain SQS1, active compounds read low) of the same molecule?
The normalized growth was 1.05.

And the normalized growth (locus YNL322C, strain KRE1, active compounds read low)?
The normalized growth was 0.974.

What about the normalized growth (locus YOR083W, strain WHI5 (second series), active compounds read low) of the same molecule?
The normalized growth was 0.887.

And the normalized growth (locus YPL055C, strain LGE1, active compounds read low)?
The normalized growth was 0.87 (active).
